Compound activity deposited in PubChem by National Center for Advancing Translational Sciences (NCATS).
Shown is part of a subset that was picked to be rich in hits.
TDP1 cell CPT: growth inhibition of DT40 Tdp1-/-;hTDP1 cells with camptothecin (screen for TDP1 inhibitors); chicken DT40 Tdp1-/-;hTDP1 cells + 20 nM CPT, ATP luminescence, 48 h; Potency, µM (doses to about 46.2 µM), actives largely listed as inhibitors; 420,000 tested, 12% active; AID 686979; note: nearly all actives have a fitted effect of over 55% in size
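Cell growth measured by CellTiter-Glo luminescence after a minimum 48 h, 37 C compound exposure with 20 nM CPT in Tdp1-knockout DT40 cells stably expressing hTDP1, seeded 400/well; qHTS titration format.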
DT40 TDP1 no CPT: qHTS for Inhibitors of human tyrosyl-DNA phosphodiesterase 1 (TDP1): qHTS in cells in absence of CPT; DT40 Tdp1-/- hTDP1 cells, no CPT, ATP luminescence, 48 h; Potency, µM (titrated, usually from 46.2 µM), actives largely listed as inhibitors; 420,000 tested, 15% active; note: nearly all actives have a fitted effect of over 55% in size
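Chicken DT40 Tdp1-/- cells complemented with human TDP1, screened without camptothecin (DMSO vehicle only), 400 cells/well. Compounds pin-transferred, cells incubated at 37 °C for at least 48 hr. Growth read as ATP-dependent luminescence (CellTiter-Glo, 30 min at RT).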
HT1080NT lethal: kills 2HG-producing HT-1080-NT fibrosarcoma cells; HT-1080-NT fibrosarcoma viability, CellTiter-Glo ATP luminescence, 48 h; Potency, µM (titrated, usually from 46.1 µM), usual class: cytotoxic; 360,000 tested, 1.6% active; AID 686970;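 note: NT is the 2HG producing partner of a matched IDH1 knockdown line; nearly all actives have a fitted effect of over 55% in size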
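750 cells/well, RPMI + 5% FBS; 2 h settle, compound pin-transfer, 48 h at 37 degrees C. CellTiter-Glo 10 min RT, luminescence. Normalized to DMSO and media-only wells.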
IL1B secr inh: inflammasome signaling inhibition, IL-1 beta readout | THP-1 LPS/ATP IL-1B secretion, AlphaLISA, 16 h; hits give low values | activity change, % at 57.5 µM | 360,000 tested, 4.7% active; in the data active = activity change below about -50%; inconclusive = mostly about -30% to -49%
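Secreted IL-1B measured by AlphaLISA bead assay after 16 h compound exposure of THP-1 cells; compounds (final up to 57.5 uM) added 1 h before LPS (250 ng/mL) and ATP (1.25 mM) stimulation; lower signal means less secretion.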
HT1080 IDH1KD tx: HT-1080 IDH1 knockdown cell toxicity (counter line); Potency, µM (top dose mostly 46.1 µM), hits mostly cytotoxic; 360,000 tested, 2% active; HT-1080 IDH1 knockdown viability, ATP luminescence, 48 h
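CellTiter-Glo luminescence after 48 h compound exposure at 37 degrees C of IDH1-knockdown HT-1080 cells in 5% FBS RPMI. %Activity scaled between DMSO wells and cell-free media wells, with curves fitted and assigned curve classes.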
12-LOX inh: blocks human arachidonate 12S-lipoxygenase. purified 12hLO, xylenol orange hydroperoxide absorbance. 580,000 tested, 1.1% active. Potency, µM (doses to about 108 µM), most hits filed as inhibitors. AID 1671190
Target sequence (P18054 whole entry, looked up): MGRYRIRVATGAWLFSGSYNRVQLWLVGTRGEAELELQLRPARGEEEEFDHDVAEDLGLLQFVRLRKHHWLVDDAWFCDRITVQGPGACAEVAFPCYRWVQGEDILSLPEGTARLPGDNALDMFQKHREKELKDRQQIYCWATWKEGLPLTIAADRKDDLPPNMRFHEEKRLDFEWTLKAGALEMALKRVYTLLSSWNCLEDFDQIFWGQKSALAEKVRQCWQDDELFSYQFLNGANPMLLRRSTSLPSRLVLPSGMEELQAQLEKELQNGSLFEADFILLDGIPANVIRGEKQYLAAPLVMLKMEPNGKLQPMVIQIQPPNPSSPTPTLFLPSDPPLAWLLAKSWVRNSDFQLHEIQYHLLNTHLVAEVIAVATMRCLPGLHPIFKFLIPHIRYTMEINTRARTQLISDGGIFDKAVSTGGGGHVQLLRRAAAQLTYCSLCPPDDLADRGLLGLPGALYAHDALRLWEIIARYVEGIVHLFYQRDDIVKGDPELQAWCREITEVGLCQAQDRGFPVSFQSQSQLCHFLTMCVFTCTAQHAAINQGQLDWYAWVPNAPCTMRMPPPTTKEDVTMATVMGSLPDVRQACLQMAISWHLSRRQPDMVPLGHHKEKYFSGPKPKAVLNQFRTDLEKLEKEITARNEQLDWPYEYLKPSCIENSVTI
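Purified human 12hLO at 150 nM in 25 mM Hepes, 0.01% Triton X-100, pH 7.0, preincubated 15 min at room temperature with compound. Reaction started with 40 uM arachidonic acid, 30 min at room temperature. Hydroperoxide measured by Fe-xylenol orange, 573/405 nm absorbance ratio.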
Hits are given with their value; - = inactive; ? = inconclusive; . = no result given. Unless noted, calls come from the whole dose curve; as a rule, active = well fitted curve in the direction sought with a large enough effect; inconclusive = small, poorly fitted or top-dose-only effect, or another doubt; inactive = no such curve, though single readings can be large; an effect the other way counts as inactive or inconclusive.

SMILES	TDP1 cell CPT	DT40 TDP1 no CPT	HT1080NT lethal	IL1B secr inh	HT1080 IDH1KD tx	12-LOX inh
Cc1ccc(NC(=S)Nc2ccc(Br)cc2)cc1	-	?	-	-	-	-
O=C(O)c1ccc(/C=C/C(=O)c2cc(Cl)ccc2Cl)cc1	.	.	.	.	.	-
COc1ccc(S(=O)(=O)c2cc(NS(=O)(=O)c3ccc(Cl)cc3)c(C)c(C)c2O)cc1	-	16µM	.	.	.	-
COc1cc(NC(=O)CSc2ccc(-c3sc(-c4ccccc4)nc3C)nn2)cc(OC)c1	-	16µM	.	.	.	-
Cc1cc2c(cc1C)C(c1ccccc1OC(C)C)CC(=O)N2 (stereo unspecified)	?	?	4.1µM	-	2.3µM	-
N#C/C(=C\c1ccc(O)c(Br)c1)c1nc2ccccc2[nH]1	.	.	.	.	.	-
Cc1cccc(C(=O)Nc2cccc(-c3nc4ccccc4o3)c2)c1	.	.	.	.	.	-
CNC(=O)CSc1nc(-c2ccccc2)c(-c2ccccc2)o1	-	?	-	-	-	-
CCCCOc1ccc(S(=O)(=O)Nc2ccc(-c3ccc(N4CCCCC4)nn3)cc2)cc1	15µM	21µM	.	.	.	-
Cc1c(C(=O)Nc2ccc(Br)cc2)cnn1C	-	-	-	-	-	-
CC(=O)COc1ccc2c3c(c(=O)oc2c1C)CCCCC3	14.6µM	?	-	-	-	-
Cc1nccn1CCN(C)c1ccc(-c2nc(COc3ccccc3)no2)cn1	.	.	.	.	.	-
CCCCn1c(NCc2ccc(OC)cc2O)nc2ccccc21	15µM	10µM	-	-	-	?
Cc1ccccc1NC(=O)CSc1nc(COc2ccccc2)nc2ccccc12	?	-	-	-	-	-
COc1ccc2[nH]c(C)c(CCN(Cc3cccs3)C(=S)Nc3ccccc3)c2c1	?	?	-	-50	-	-
CCOC(=O)Cc1csc(N/N=C\c2cccc(Br)c2)n1	13µM	?	-	-	-	-
Cc1nnc(NC(=O)CCS(=O)(=O)Cc2ccccc2)s1	10µM	?	-	-	-	?
Cc1cc(=O)[nH]c(N/N=C/c2cc(C)n(CC(F)(F)F)c2C)n1	8.2µM	7.31µM	-	-	-	-
C/C(=N/NC(=O)CN(c1ccccc1)S(=O)(=O)c1ccccc1)c1ccccc1O	18µM	9.2µM	?	-	?	-
O=C(O[C@H]1CC[C@@]23CCCN2C(=O)CCC[C@H]3C1)c1ccc(Br)cc1	.	.	.	.	.	-
COc1cccc(CCNC(=O)C(=O)NCc2n[nH]c(=O)c3ccccc23)c1	.	.	.	.	.	-
COc1ccc(-c2nc(CSCC(=O)N3CCN(c4ccccc4)CC3)c(C)o2)cc1	10µM	10µM	.	.	.	-
CSc1ccc(-c2sc(Nc3ccccc3)n[n+]2-c2ccc(F)cc2)cc1	12µM	23µM	-	-	-	.
Cc1ccn2c(CN3CCOCC3)c(-c3ccccc3)nc2c1	-	?	-	?	-	-
c1ccc2c(c1)nc(N1CCCCCC1)c1ccccc12	?	?	-	-	-	?
SMILES	TDP1 cell CPT	DT40 TDP1 no CPT	HT1080NT lethal	IL1B secr inh	HT1080 IDH1KD tx	12-LOX inh
O=C1NCCOCCCN(C(=O)CC2CCCC2)[C@H]2CCCC[C@@H]12	.	.	.	.	.	-
O=C(Nc1nc2c(s1)CCCC2)C1COc2ccccc2O1 (stereo unspecified)	?	?	-	?	-	-
Cc1ccc([C@@H]2C[C@H]3CN(Cc4cccc(Cl)c4)C(=O)[C@]34CCCN24)o1	-	-	-	-	-	-
COCCN1C(=O)CC[C@]2(C(=O)NCc3ccccc3OC)CCCC[C@@H]12	.	.	.	.	.	-
CCNc1ccc(S(=O)(=O)N(C)C)cc1NCC(=O)Nc1ccccc1F	-	?	-	-	-	-
CCCCNC(=S)NC1CCCC1	-	-	-	-	-	-
COc1ccccc1-c1nnc(SCc2csc(Nc3ccc(C)cc3)n2)o1	.	.	.	.	.	40µM
C/C(=N\Nc1cc(N2CCCCC2)nc(C)n1)c1ccc(Br)cc1	13µM	5.8µM	?	-51	?	?
C=CCSc1nc2c(C(=O)OCC)nnn2c2ccccc12	?	9.2µM	-	-	-	-
Cc1ccc(CN2CC(=O)N3[C@H]4c5cc(Cl)ccc5OC[C@@H]4[C@H](c4ccccc4)[C@]3(C)C2=O)cc1	?	?	-	-	-	-
CCN1CCN(C(=O)CSc2cc(=O)n(CC)c3ccccc23)CC1	-	-	-	-	-	-
CN(C)CCCNC(=S)NCCc1ccccc1	.	.	.	.	.	-
CCc1c(C)nc2cc(-c3ccc(OC)cc3)[nH]n2c1=O	21µM	15µM	-	-	-	-
COc1ccc(-c2cc(N3CCCC(NC(=O)c4ccc(OC)cc4OC)C3)n[nH]2)cc1 (stereo unspecified)	.	.	.	.	.	-
CC(C)(C)NC(=O)COc1ncnc2ccccc12	.	.	.	.	.	-
CC1CCC(C(C)C)C(OC(=O)COC(=O)c2ccc(N)cc2)C1 (stereo unspecified)	?	?	-	-	-	-
COCc1cccc(-c2csc(C(C)(NC(C)=O)c3ccc(OC)cc3)n2)c1 (stereo unspecified)	18.4µM	?	-	-	-	-
O=C(Nc1nccs1)c1ncc(Cl)c(Cl)c1Cl	21µM	15µM	?	-56	-	-
CCOc1ccc(CCN2C(=O)CCC2(C)C(=O)NCc2ccc(C)cc2)cc1 (stereo unspecified)	.	.	.	.	.	-
CC1=C(C(=O)OC(C)C)C(c2ccc(Cl)c(Cl)c2)CC(=O)N1 (stereo unspecified)	.	.	.	.	.	-
OC(COCc1ccc2c(c1)OCO2)CN1CCC(Cc2ccccc2)CC1 (stereo unspecified)	?	?	-	-71	?	-
Cc1cc(Cl)ccc1OCCn1cncn1	-	-	-	-	-	-
Cn1cnc(S(=O)(=O)N2CCCCC2c2cc(C(=O)NCc3ccc(Cl)c(Cl)c3)no2)c1 (stereo unspecified)	?	6.5µM	?	-	-	-
CCCCC(=O)Nc1cccc(-c2csc(-c3ccccc3)n2)c1	?	?	-	-79	?	-
NC(=S)N/N=C/c1cc([N+](=O)[O-])ccc1Cl	-	-	-	-	-	-
